# Most compounds without a hit are left out; they make up all but 2.8% or so of the library.
# HepG2 tox = HepG2 cytotoxicity, counter-screen for TGF-b inhibitors; HepG2 CAGA-GFP viability, ATP luminescence, 18 h; Potency, µM (top dose mostly 46.1 µM), for the others: at the top dose activity change, negative = cytotoxicity, most hits filed as cytotoxic; 0.76% of 410,000 active
#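 HepG2 CAGA-GFP cells (1000/well, DMEM with 1% FBS) received compound, then TGF-beta at 500 pg/mL final, and were incubated 18 hours at 37 degrees C. Viability was read by CellTiter-Glo luminescence. Media-only wells were set as complete cell-killing and DMSO as no toxicity.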
# S2 tox = cell viability loss in ATXN counter-screen; 0.49% of 400,000 active; S2 cells (HEK-293 line with an ATXN2-luciferase reporter) viability, CellTiter-Fluor protease fluorescence, 24 h; Potency, µM (top dose mostly 56.7 µM), actives largely listed as cytotoxic; further: nearly all actives have a fitted effect of over 40% in size
# ATXN2 expr inh = inhibitors of ATXN2 expression; HEK-293 ATXN2-luciferase reporter, luminescence, 24 h; Potency, µM (top dose mostly 57 µM), for inactives: top-dose activity change, negative = inhibition, actives largely listed as inhibitors; 0.72% of 360,000 active; AID 1745845; further: on the % scale 0 is the no-effect control and ±100 the full control effect; nearly all actives have a fitted effect of over 55% in size
#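 qHTS (up to 57 uM final) was run with 24 h compound exposure of reporter cells at 37 °C. Each well was multiplexed: SteadyGlo luminescence measured ATXN2-luciferase expression after a fluorogenic Gly-Phe-AFC viability readout (25 uM final).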
# HTT aggregate = inhibitors of mutant huntingtin aggregate formation in PC12 cells; 1.1% of 220,000 active; PC12 HttQ103-GFP aggregates, Acumen cytometry, 40 h; Potency, µM (top dose mostly 46.1 µM), for the others: top-dose activity change, negative = inhibition, hits mostly inhibitors; further: on the % scale 0 is the no-effect control and ±100 the full control effect; nearly all actives have a fitted effect of over 60% in size
#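 PC12 cells stably carrying ecdysone-inducible HTT exon 1 Q103–GFP were induced with tebufenozide (100 nM final) and treated with library compounds in titration. GFP aggregates in lysates were counted by laser scanning cytometry.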
# TGFb inhibitor = blocks TGF-b signaling; HepG2 CAGA-GFP TGF-b/SMAD3 reporter, GFP fluorescence, 18 h; TGF-beta stimulated, 500 pg/mL final; Potency, µM (titrated, usually from 46.1 µM), without a hit: top-dose activity, negative = inhibition, actives largely listed as inhibitors; 1.2% of 410,000 active; further: on the % scale 0 is the no-effect control and ±100 the full control effect; nearly all actives have a fitted effect of over 65% in size
#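 HEPG2 CAGA-GFP cells (1000/well, DMEM with 1% FBS) were pre-incubated 2 h at 37 degrees C, given compound by pin tool, then stimulated with TGF-beta at 500 pg/mL final for 18 h before per-cell GFP fluorescence imaging.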
# HTT cytoprotect = Huntington cell model cytoprotection by ATP luminescence. PC12 HTT-Q103 induced, cytoprotection, ATP luminescence, 40 h. Potency, µM (titrated, usually from 56.4 µM), for inactives: cytoprotection (ATP increase), hits mostly activators. 0.14% of 230,000 active. AID 1471; further: % of control where 0% means no effect; nearly all actives have a fitted effect of over 45% in size
#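 PC12 cells with ecdysone-inducible HTT exon 1 Q103-GFP, induced with 100 nM tebufenozide and co-treated with library compounds in a dose series (1536-well, 1500 cells/well). Cytoprotection read as ATP content by ATPlite luminescence.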
# An asterisk follows results filed as active; i = inactive; u = inconclusive; x = no result shown; ! = not confirmed by another sample; [ ] = dose if it differs, or a comment. The call rests on the fitted dose curve; in most records, active means well fitted curve in the direction sought with a large enough effect; inconclusive means small, poorly fitted or top-dose-only effect, or another doubt; inactive means no such curve, though single readings can be large; an effect the other way counts as inactive or inconclusive. Potency means the concentration at half of the fitted maximal effect.
SMILES,HepG2 tox,S2 tox,ATXN2 expr inh,HTT aggregate,TGFb inhibitor,HTT cytoprotect
O=C(CNC(=O)c1ccccc1Br)N/N=C\c1cc([N+](=O)[O-])cc(Br)c1O,1%,i,0%,x,-5%,x
O=C(CCc1ccccc1)NC1(Cc2ccccc2)CCN(CCCc2ccccc2)C1=O (stereo not drawn),-23%,u,u,x,13µM*,x
C=CCN1C(=O)/C(=C/c2ccc(OC(C)=O)c(OCC)c2[N+](=O)[O-])SC1=S,-54%,x,u,18%,7.1µM*,-93%
Nc1nc2c(ncn2COC(CO)CO)c(=O)[nH]1,2%,i,24µM*!,-8%,-2%,-4%[40.3 µM]
Cc1cc2nn(-c3ccc(F)cc3)nc2cc1N,-23%,i,-5%,x,u,x
Cc1cccc(NC2=C(NC(=O)c3ccccc3)C(=O)c3ccccc3C2=O)c1,-99%,u,u,-32%,u,-9%[10 µM]
CCCCN1C(=O)c2[nH]nc(-c3ccccc3O)c2C1c1ccc(OCc2ccccc2)cc1 (stereo not drawn),-70%,x,x,x,3.5µM*,x
COC(=O)c1cccc(Cn2cc([N+](=O)[O-])cn2)c1,x,x,x,14%,x,19%[10 µM]
O=C(Nc1ccccc1)c1nc(S(=O)(=O)Cc2ccccc2F)ncc1Cl,7.1µM*,x,x,x,3.2µM*,x
CSc1ccc(C(=O)C2CCCN(C(=O)c3ccc4c(c3)no[n+]4[O-])C2)cc1 (stereo not drawn),-18%,14µM*,x,-2%[9.22 µM],u,13%[10 µM]
Cc1ccc(CN2C(=O)C(O)(c3c[nH]c4ccccc34)c3cc(Cl)ccc32)cc1 (stereo not drawn),13µM*,i,u,x,2.8µM*,x
C/C(=N\NC(=O)C1CCCC1)c1ccc(NC(=O)C(F)(F)F)cc1,-94%,i,9%,x,11µM*,x
COc1ccc2[nH]c(C)c(CCNC(=S)Nc3cc(C)ccc3C)c2c1,-29%,i,-10%,-5%,-11%,x
COc1ccc(F)c(Cn2cnc3c(cnn3C(C)(C)C)c2=O)c1Cl,7%,x,x,x,3%,x
CCS(=O)(=O)c1ccc(OC)c(N=Nc2ccc(O)c3ncccc23)c1,-12%,i,-7%,7.9µM*,5%,-177%
O=C(c1cnsn1)N1CCOc2ccc(CN3CCOCC3)cc2C1,x,i,x,x,x,x
CN(C)CCCNC(=O)/C(=C/c1ccc(-c2ccc([N+](=O)[O-])cc2)o1)NC(=O)c1ccccc1,-15%,i,-36%,x,-24%,x
CC(=O)c1c(C)oc2ccc(N(C(C)=O)S(=O)(=O)c3ccc(Cl)c([N+](=O)[O-])c3)cc12,-21%,x,25µM*,11µM*,7%,-106%
CN1CC[C@@H](c2c(O)cc(O)c3c(=O)cc(-c4ccccc4Cl)oc23)[C@@H](O)C1,x,x,0.15µM*,x,x,x
CC(Nc1nc(N2CCCCC2)nc2ccccc12)c1ccccc1 (stereo not drawn),13µM*,x,x,-21%,u,6%[10 µM]
COc1ccc(Cn2c(C(=O)O)c(CNCc3cccs3)c3ccc(C)cc32)cc1,-41%,5µM*,u,x,u,x
Cc1ccc(Nc2cc(C)c3ccc(O)cc3n2)cc1C,10µM*,i,x,18%[9.22 µM],u,12%[10 µM]
COc1cccc(Oc2nnnn2-c2ccccc2)c1,-14%,x,x,7%,-3%,-27%
COC1C(OC(=O)/C=C/C=C/C=C/C=C/C(=O)O)CCC2(CO2)C1C1(C)OC1CC=C(C)C (stereo not drawn),x,x,x,24%,x,26%
O=C(CN1CCOCC1)Nc1nc(-c2ccccc2)cs1,1%,i,11%,x,0%,x
SMILES,HepG2 tox,S2 tox,ATXN2 expr inh,HTT aggregate,TGFb inhibitor,HTT cytoprotect
COc1ccc2c(c1)C(=O)[C@@H](OC(=O)Nc1ccc(C)c(Br)c1)[C@H](c1ccc(OC)c(Br)c1)O2,x,x,x,x,x,11%
CCOC(=O)c1ccccc1NC(=O)CSc1ccc(-c2ccccn2)nn1,-8%,u,3.5µM*,x,8%,x
O=C(Nc1ccc(F)c(Cl)c1)C1Cc2c(-c3ccco3)ccnc2O1 (stereo not drawn),-7%,i,u,x,13µM*,x
CCOc1ccc(N(CC(=O)Nc2cccc(OC)c2)S(=O)(=O)c2c(C)noc2C)cc1,-4%,i,-16%,-29%,-13%,-8%[10 µM]
CSc1nnc(NC(=O)c2cc(=O)c3cc(C)cc(C)c3o2)s1,7%,25µM*,-11%,-10%[9.22 µM],1%,4%[10 µM]
CCC1CCCCN1CCCNC(=O)c1ccc2c(c1)N(Cc1ccccc1)C(=O)c1ccccc1S2(=O)=O (stereo not drawn),-51%,x,x,x,x,x
O=C1[C@H](Oc2ccccc2)[C@@H](c2ccncc2)N1c1ccncc1,-3%,i,10%,x,-8%,x
CC1(C)Cc2c(c(N3CCOCC3)nc3snc(N)c23)CO1,-47%,u,-16%,25µM*,10µM*,-10%
CCCCCCn1c(=O)n2n(c1=O)[C@@H]1CN(S(=O)(=O)c3ccc(C)cc3)C[C@]1(O)[C@@H](OC(=O)NC1CCCC1)C2,-30%,x,u,x,11µM*,x
CCC1(C2CCN(Cc3cccc(Cl)c3)CC2)NC(=O)N(CC2COc3ccccc3O2)C1=O (stereo not drawn),x,i,x,x,x,x
CCOC(=O)c1c(NC(=O)/C=C/c2ccc(OCC)c(OC)c2)sc2c1CCC2,-3%,i,2%,x,5%,x
COc1cc(C)ccc1OCCOCCN(C)Cc1ccccc1,20µM*,i,-13%,-8%,0%,-11%[10 µM]
CC[C@@H]1O[C@]2(C=C[C@@H]1C)C[C@H]1C[C@H](CC=C(C)[C@@H](O[C@@H]3C[C@H](OC)[C@H](O[C@@H]4C[C@H](OC)[C@H](O)[C@H](C)O4)[C@H](C)O3)[C@@H](C)C=CC=C3CO[C@@H]4[C@@H](O)C(C)=C[C@@H](C(=O)O1)[C@]34O)O2,x,16µM*,x,x,x,0%[40.3 µM]
O=C(Nc1ccc2nc3n(c(=O)c2c1)CCCC3)c1cccc([N+](=O)[O-])c1,-5%,u,8%,1%,0%,3%[10 µM]
C[N+]1(CC(=O)c2ccc(Oc3ccc(C(=O)C[N+]4(C)CCOCC4)cc3)cc2)CCOCC1,-6%,x,x,x,-6%,x
COc1cc2c(Oc3ccc4[nH]c(C)cc4c3F)ncnc2cc1OCCCN1CCCC1,x,x,34µM*,x,x,x
Cn1nc(-c2ccccn2)nc2c(=O)n(C)c(=O)nc1-2,2.8µM*,x,u,u,2.2µM*,-45%[10 µM]
C=CCN1C(=O)/C(=C\c2ccc(OC(=O)c3ccco3)c(OC)c2)SC1=S,3%,u,x,7%,36%,-33%
Cc1ccc(C(=O)N(CCCN)[C@@H](c2nc3cc(Cl)ccc3c(=O)n2Cc2ccccc2)C(C)C)cc1,x,x,-48%,x,x,x
CC(=O)OCC(NC(=O)C(COCc1ccccc1)NC(=O)OC(C)(C)C)C1OC(n2cc(F)c(=O)[nH]c2=O)C(OC(C)=O)C1OC(C)=O (stereo not drawn),-2%,x,x,x,3%,x
